HT1080 IDH1KD tx: HT-1080 IDH1 knockdown cell toxicity (counter line). HT-1080 IDH1 knockdown viability, ATP luminescence, 48 h. Potency, µM (titrated, usually from 46.1 µM), usual class: cytotoxic. 360,000 tested, 2% active. AID 686971
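CellTiter-Glo luminescence after 48 h compound exposure at 37 degrees C of IDH1-knockdown HT-1080 cells in 5% FBS RPMI. %Activity scaled between DMSO wells and cell-free media wells, with curves fitted and assigned curve classes.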
HT1080-NT tox: kills 2HG-producing HT-1080-NT fibrosarcoma cells. HT-1080-NT fibrosarcoma viability, CellTiter-Glo ATP luminescence, 48 h. Potency, µM (top dose mostly 46.1 µM), usual class: cytotoxic. 360,000 tested, 1.6% active. AID 686970;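 also: NT is the 2HG producing partner of a matched IDH1 knockdown line; nearly all actives have a fitted effect of over 55% in size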
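Viability of the 2HG-overproducing fibrosarcoma line after 48 hours of compound exposure at 37 degrees C was determined by luminescence with CellTiter-Glo, and concentration-effect curves were then fitted and categorized.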
DT40 TDP1 CPT: DT40-hTDP1 cell growth loss with CPT; AID 686979; Potency, µM (titrated, usually from 46.2 µM), actives largely listed as inhibitors; chicken DT40 Tdp1-/-;hTDP1 cells + 20 nM CPT, ATP luminescence, 48 h; 420,000 tested, 12% active; also: nearly all actives have a fitted effect of over 55% in size
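Chicken DT40 Tdp1-/- cells complemented with human TDP1, 400 cells/well, exposed to compounds plus 20 nM camptothecin for at least 48 h at 37 C; viability read as ATP content by CellTiter-Glo luminescence.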
TDP1 cell noCPT: qHTS for Inhibitors of human tyrosyl-DNA phosphodiesterase 1 (TDP1): qHTS in cells in absence of CPT. DT40 Tdp1-/- hTDP1 cells, no CPT, ATP luminescence, 48 h. Potency, µM (highest dose often 46.2 µM), usual class: inhibitors. 420,000 tested, 15% active; also: nearly all actives have a fitted effect of over 55% in size
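Chicken DT40 Tdp1-/- cells complemented with human TDP1, screened without camptothecin (DMSO vehicle only), 400 cells/well. Compounds pin-transferred, cells incubated at 37 °C for at least 48 hr. Growth read as ATP-dependent luminescence (CellTiter-Glo, 30 min at RT).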
IL-1B inflam inh: blocks inflammasome-driven IL-1 beta release; THP-1 LPS/ATP IL-1B secretion, AlphaLISA, 16 h; active compounds read low; activity change, % at 57.5 µM; 360,000 tested, 4.7% active; in the data active = activity change below about -50%; inconclusive = mostly about -30% to -49%
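Secreted IL-1B measured by AlphaLISA bead assay after 16 h compound exposure of THP-1 cells; compounds (final up to 57.5 uM) added 1 h before LPS (250 ng/mL) and ATP (1.25 mM) stimulation; lower signal means less secretion.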
Hits are given with their value; n = inactive; u = inconclusive; x = no result given; [ ] = remark or other dose. Most compounds without a hit are left out; they make up all but 19% or so of the library. Unless noted, calls follow the shape of the dose curve; as a rule, active = well fitted curve in the direction sought with a large enough effect; inconclusive = small, poorly fitted or top-dose-only effect, or another doubt; inactive = no such curve, though single readings can be large; an effect the other way counts as inactive or inconclusive.

SMILES	HT1080 IDH1KD tx	HT1080-NT tox	DT40 TDP1 CPT	TDP1 cell noCPT	IL-1B inflam inh
O=c1c2ccccc2nc(-c2ccc(Br)cc2)n1Cc1ccccc1	n	n	8.2µM	23µM	n
CCCCCCN1CCN(C2CN(Cc3cn(Cc4ccccc4)nn3)S(=O)(=O)C2)CC1 (configuration not stated)	n	n	n	u	n
COc1ccc(C=NNC(=S)NN=Cc2ccc(OC)c(OC)c2)cc1OC	n	n	7.3µM	12µM	n
CNc1ccc(Br)cc1C(O)c1ccccc1 (configuration not stated)	n	n	n	n	n
Cc1cc(=O)n2c(C(=O)Nc3ccc(C)c(C)c3)c(C(=O)Nc3ccccc3)sc2n1	n	n	u	16µM	n
CCC(=O)Nc1nnc(SCC(=O)Nc2ccc3c(c2)OCCO3)s1	u	n	15µM	u	n
COc1ccc(OC)c(NC(=O)c2c(NC(=O)CNCc3ccco3)sc3c2CCC3)c1	n	n	n	3.66µM	n
CCOc1ccc(Nc2nc(Cc3nnc(SCC(=O)NCc4ccco4)n3CC)cs2)cc1	n	n	13µM	13µM	n
O=C1CCCc2c1oc1c2CCCC1	n	n	n	n	n
Cc1ccc(C(=O)NN(CCC(=O)NC(C)(C)C)C2=NS(=O)(=O)c3ccccc32)cc1	n	n	n	n	n
CC(Oc1ccc(Br)cc1)C(=O)N1CCC(C(N)=O)CC1 (configuration not stated)	n	n	n	n	n
Cc1ccc(C2(C)NC(=O)N(CC(=O)NNC(=O)c3ccccc3F)C2=O)cc1 (configuration not stated)	n	n	n	n	n
CCN1CCN(c2ccc(S(=O)(=O)N3CCCCC3)cc2NC(=O)COc2ccc(F)cc2Cl)CC1	18µM	21µM	21µM	u	u
NS(=O)(=O)c1ccc(Nc2ccc3cc(S(=O)(=O)N4CCCCC4)ccc3n2)cc1	n	n	u	u	u
O=c1c2ccccc2nc(-c2ccco2)n1Cc1ccccc1	n	n	u	u	n
NC(N)=Nc1nc(-c2ccccc2)c2cc(F)ccc2n1	21µM	21µM	21µM	12µM	-90
CCc1nn2c(N3CCOCC3)cc(C)nc2c1-c1ccc(F)cc1	n	n	u	u	n
CC(C)c1cccc(-c2ccc3c(c2)S(=O)(=O)c2cccc(C(=O)NCc4ccccc4)c2C3=O)c1	n	n	u	23.1µM	n
CCC1Oc2ccccc2N(CC(=O)NCc2cc(OC)ccc2OC)C1=O (configuration not stated)	x	x	u	13µM	x
CCc1ccc(N2CC(C(=O)Nc3ccc(S(=O)(=O)N4CCOCC4)cc3)CC2=O)cc1 (configuration not stated)	n	n	u	u	-61
OCCOCCn1c(C(CO)Nc2nc(-c3ccccc3Br)cs2)nc2ccccc21 (configuration not stated)	n	n	u	n	n
O=C(NC(c1ccc(-c2ccccc2)cc1)c1cnccn1)C1CCN(Cc2cccc(C(F)(F)F)c2)CC1 (configuration not stated)	u	n	26µM	18µM	-63
COCCNc1nc2c(c(=O)n(C)c(=O)n2C)n1CCCc1ccccc1	n	n	15µM	10µM	n
CCc1cccc2c(C(=O)CCl)c[nH]c12	15µM	u	15µM	21µM	-95
N#CC(C#N)=Cc1cc2ccccc2nc1N1CCCCC1	n	n	20.6µM	20.6µM	-103.6
SMILES	HT1080 IDH1KD tx	HT1080-NT tox	DT40 TDP1 CPT	TDP1 cell noCPT	IL-1B inflam inh
COc1ccc(CCC(=O)Nc2ccc(S(=O)(=O)N3CCOCC3)cc2)cc1	n	n	u	n	n
COc1ccccc1CCn1c(=O)c(-c2cccs2)nc2cncnc21	x	x	n	n	x
COCCn1c(=O)c(CCc2ccccc2)nc2cnc(N(C)C)nc21	x	x	n	n	x
CCc1nn2c(=O)cc(COC(=O)c3cccc(NC(=O)CCc4ccccc4)c3)nc2s1	x	x	u	6.5µM	x
Cc1cc(Br)cn2c(CC(C)(C)C)c(-c3cccc(Cl)c3)nc12	n	n	n	u	n
CCC(C)(C)n1nnnc1CN1CCN(c2nc3cc(OC)ccc3cc2C#N)CC1	n	n	u	23µM	-56
O=C1CN(C(=O)c2cc(Br)c(Br)s2)c2ccccc2N1	21µM	u	u	13µM	n
CCC1CN(C(=O)C2CCN(S(=O)(=O)c3c(C)noc3/C=C/c3ccc(C)cc3)CC2)c2cc(C)ccc2O1 (configuration not stated)	x	x	n	n	x
CCN(CCCNC(=O)CNC(=O)c1nn(-c2ccc(OC)cc2OC)c(=O)c2ccccc12)c1cccc(C)c1	n	n	u	u	n
Cc1ccc2nc(-c3ccccc3)cc(C(=O)N(C)CC(=O)Nc3ccccc3Br)c2c1	u	u	u	26µM	u
CC(C)CCNC(=O)c1sc2ccc(S(=O)(=O)N3CCCCC3)cc2c1N	n	u	23.1µM	20.6µM	-52.2
O=C(Nc1ccc(CN2CCS(=O)(=O)CC2)cc1)c1ccccc1	n	n	n	n	n
CCC(C)n1c(=N)c(C(=O)NCc2ccccc2)cc2c(=O)n3cc(C)ccc3nc21 (configuration not stated)	x	x	u	16.4µM	x
CCc1nc2ccc(C(=O)NCCCn3ccnc3)cn2c1N(CC)Cc1cccc(Br)c1	u	u	u	u	n
COc1ccc(CN=C2NC(=O)CC(C(=O)Nc3ccc(Cl)cc3)S2)cc1 (configuration not stated)	u	u	20.6µM	13µM	n
O=C(COC(=O)c1cccnc1Cl)c1ccc(OC(F)F)cc1	n	n	n	n	n
CN1CCC(=O)N([C@H](CSc2ccccc2)Cc2ccccc2)CC1	n	n	u	u	n
CNC1CCC(c2ccc(Cl)c(Cl)c2)c2ccccc21 (configuration not stated)	x	x	15µM	18µM	x
COc1cccc(CC2CC(=O)N(c3ccc4c(C)cc(=O)oc4c3)C2=O)c1 (configuration not stated)	n	n	n	n	n
CSc1cccc(NC(=O)C2CC(=O)N(c3ccc4c(c3)OCCO4)C2)c1 (configuration not stated)	n	n	n	n	n
CCN(CC)C(=O)Cn1cnc2sc(C(=O)N3CCN(c4ccc(F)cc4)CC3)c(C)c2c1=O	n	n	n	n	n
COc1ccc(N2CCN(C(=O)c3cc(S(=O)(=O)N4CCCCCC4)ccc3OC)CC2)cc1	n	n	u	16µM	n
O=C(COc1ccc(Cl)cc1Cl)NCc1ccncc1	n	n	n	n	n
CC(C)NC(=S)N/N=C/c1ccc(C(C)(C)C)cc1	u	u	13µM	10.3µM	-68.2
N=c1c(C(=O)NCCc2ccccc2)cc2c(=O)n3ccccc3nc2n1CCCN1CCOCC1	n	n	n	15µM	-56

Assay outcomes (PubChem BioAssay)
